As usually defined, the inhibition is the change of the read-out against control, counted positive when it falls.

Experiment [1] concerns the target T1, Tyrosine-protein kinase receptor TYRO3 (Homo sapiens) (UniProt Q06418).
T1 sequence (whole entry): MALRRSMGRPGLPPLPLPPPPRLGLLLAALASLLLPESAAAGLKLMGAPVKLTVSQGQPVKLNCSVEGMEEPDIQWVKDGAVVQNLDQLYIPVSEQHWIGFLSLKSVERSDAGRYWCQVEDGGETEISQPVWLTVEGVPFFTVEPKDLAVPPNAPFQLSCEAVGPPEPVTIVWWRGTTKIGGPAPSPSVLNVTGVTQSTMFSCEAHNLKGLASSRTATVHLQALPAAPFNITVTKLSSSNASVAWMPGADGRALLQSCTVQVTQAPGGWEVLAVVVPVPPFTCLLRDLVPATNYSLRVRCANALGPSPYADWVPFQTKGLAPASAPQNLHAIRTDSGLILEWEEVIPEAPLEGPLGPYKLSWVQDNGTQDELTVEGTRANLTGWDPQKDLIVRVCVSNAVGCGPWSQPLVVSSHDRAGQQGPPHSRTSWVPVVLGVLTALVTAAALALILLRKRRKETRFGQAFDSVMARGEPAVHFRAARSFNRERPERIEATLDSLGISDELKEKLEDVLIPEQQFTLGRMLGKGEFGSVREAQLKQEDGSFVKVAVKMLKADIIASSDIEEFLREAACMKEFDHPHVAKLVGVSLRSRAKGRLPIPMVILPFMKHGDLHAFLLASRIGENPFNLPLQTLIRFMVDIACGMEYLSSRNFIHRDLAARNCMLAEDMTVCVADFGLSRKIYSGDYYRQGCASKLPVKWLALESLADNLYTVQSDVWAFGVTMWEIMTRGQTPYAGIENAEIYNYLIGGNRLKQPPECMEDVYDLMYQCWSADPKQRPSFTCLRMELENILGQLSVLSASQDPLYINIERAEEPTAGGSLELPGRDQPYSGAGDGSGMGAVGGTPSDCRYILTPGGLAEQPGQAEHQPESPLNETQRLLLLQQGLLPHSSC
The following applies: at 1 µM.

Experiment [2] deals with Tyrosine-protein kinase Yes (Homo sapiens) (UniProt P07947). The following applies: at 0.1 µM.
The target is the same in experiment [3]. The following applies: at 1 µM.
Experiment [4] has as its target T2, Tyrosine-protein kinase ZAP-70 (Homo sapiens) (UniProt P43403).
T2 sequence (whole entry): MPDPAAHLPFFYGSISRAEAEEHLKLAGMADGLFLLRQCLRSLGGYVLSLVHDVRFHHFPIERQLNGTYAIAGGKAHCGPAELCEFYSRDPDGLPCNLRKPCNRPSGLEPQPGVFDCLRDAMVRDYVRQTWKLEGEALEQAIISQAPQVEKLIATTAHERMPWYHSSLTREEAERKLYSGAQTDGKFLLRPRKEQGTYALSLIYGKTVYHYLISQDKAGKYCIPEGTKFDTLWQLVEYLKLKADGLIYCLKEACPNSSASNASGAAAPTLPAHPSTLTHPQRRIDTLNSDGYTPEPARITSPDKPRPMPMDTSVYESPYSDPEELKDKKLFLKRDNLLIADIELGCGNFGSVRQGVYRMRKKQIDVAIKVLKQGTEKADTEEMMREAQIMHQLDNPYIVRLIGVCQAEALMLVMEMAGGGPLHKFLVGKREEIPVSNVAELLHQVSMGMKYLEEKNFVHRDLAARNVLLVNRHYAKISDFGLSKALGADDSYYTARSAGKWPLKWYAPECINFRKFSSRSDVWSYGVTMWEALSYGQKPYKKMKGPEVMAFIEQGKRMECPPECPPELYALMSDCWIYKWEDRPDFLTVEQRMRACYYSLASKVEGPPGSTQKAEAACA
The following applies: at 0.1 µM.

Experiment [5] deals with T2, Tyrosine-protein kinase ZAP-70 (Homo sapiens). The following applies: at 1 µM.
Experiment [6] concerns the target Serine/threonine-protein kinase B-raf (Homo sapiens) (UniProt P15056). The following applies: at 0.1 µM.
Experiment [7] shares this target. The following applies: at 1 µM.
For experiment [8], the system named is Serine/threonine-protein kinase B-raf (Homo sapiens), P15056 [V600E]. The following applies: at 0.1 µM.
The test system is the same in experiment [9]. The following applies: at 1 µM.
Experiment [10] concerns the target RAF proto-oncogene serine/threonine-protein kinase (Homo sapiens) (UniProt P04049). The following applies: at 0.1 µM.
Experiment [11] has the same target. The following applies: at 1 µM.
Experiment [12] concerns the target T3, Interleukin-1 receptor-associated kinase 4 (Homo sapiens) (UniProt Q9NWZ3).
T3 sequence (whole entry): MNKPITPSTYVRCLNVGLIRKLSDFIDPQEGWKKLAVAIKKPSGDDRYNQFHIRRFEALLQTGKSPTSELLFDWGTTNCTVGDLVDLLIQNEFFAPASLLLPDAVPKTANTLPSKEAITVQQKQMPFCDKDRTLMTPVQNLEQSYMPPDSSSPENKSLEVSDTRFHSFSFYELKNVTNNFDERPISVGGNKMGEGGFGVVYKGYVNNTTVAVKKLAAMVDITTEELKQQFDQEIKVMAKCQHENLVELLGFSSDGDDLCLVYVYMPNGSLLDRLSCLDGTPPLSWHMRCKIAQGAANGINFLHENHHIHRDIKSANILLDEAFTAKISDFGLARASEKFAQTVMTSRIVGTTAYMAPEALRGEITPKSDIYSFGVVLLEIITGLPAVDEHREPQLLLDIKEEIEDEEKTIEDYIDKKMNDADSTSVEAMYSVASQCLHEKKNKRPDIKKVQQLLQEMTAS
The following applies: at 0.1 µM.

Experiment [13] has as its target T3, Interleukin-1 receptor-associated kinase 4 (Homo sapiens). The following applies: at 1 µM.
The target of experiment [14] is Leucine-rich repeat serine/threonine-protein kinase 2 (Homo sapiens) (UniProt Q5S007). The following applies: at 0.1 µM.
For experiment [15] the target is unchanged. The following applies: at 1 µM.
Experiment [16] deals with Leucine-rich repeat serine/threonine-protein kinase 2 (Homo sapiens), Q5S007 [G2019S]. The following applies: at 0.1 µM.
The test system is the same in experiment [17]. The following applies: at 1 µM.

Sequence of Serine/threonine-protein kinase B-raf (Homo sapiens), P15056 [V600E] (P15056 whole entry V600E): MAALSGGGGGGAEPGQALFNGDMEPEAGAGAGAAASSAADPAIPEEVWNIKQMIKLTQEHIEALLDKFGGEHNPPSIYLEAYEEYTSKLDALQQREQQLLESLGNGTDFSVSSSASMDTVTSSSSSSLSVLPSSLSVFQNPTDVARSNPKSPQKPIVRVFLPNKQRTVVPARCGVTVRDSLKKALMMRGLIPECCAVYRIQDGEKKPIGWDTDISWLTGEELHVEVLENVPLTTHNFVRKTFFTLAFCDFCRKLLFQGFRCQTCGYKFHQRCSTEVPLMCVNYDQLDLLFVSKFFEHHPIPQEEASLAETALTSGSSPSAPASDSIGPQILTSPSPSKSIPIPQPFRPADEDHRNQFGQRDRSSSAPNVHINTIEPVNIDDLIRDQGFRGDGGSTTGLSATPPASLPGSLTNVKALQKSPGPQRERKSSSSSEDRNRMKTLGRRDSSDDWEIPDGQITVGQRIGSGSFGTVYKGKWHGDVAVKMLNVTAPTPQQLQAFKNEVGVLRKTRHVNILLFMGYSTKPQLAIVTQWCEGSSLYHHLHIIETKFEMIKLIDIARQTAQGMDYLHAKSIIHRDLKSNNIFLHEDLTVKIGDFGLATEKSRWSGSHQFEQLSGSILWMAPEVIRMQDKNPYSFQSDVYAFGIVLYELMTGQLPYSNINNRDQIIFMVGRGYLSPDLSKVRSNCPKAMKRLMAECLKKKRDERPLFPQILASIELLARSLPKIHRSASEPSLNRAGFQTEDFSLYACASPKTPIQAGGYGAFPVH
Sequence of Serine/threonine-protein kinase B-raf (Homo sapiens) (P15056 whole entry): as the sequence (P15056 whole entry V600E) above, with E600V counted along it
Sequence of Leucine-rich repeat serine/threonine-protein kinase 2 (Homo sapiens) (Q5S007 whole entry): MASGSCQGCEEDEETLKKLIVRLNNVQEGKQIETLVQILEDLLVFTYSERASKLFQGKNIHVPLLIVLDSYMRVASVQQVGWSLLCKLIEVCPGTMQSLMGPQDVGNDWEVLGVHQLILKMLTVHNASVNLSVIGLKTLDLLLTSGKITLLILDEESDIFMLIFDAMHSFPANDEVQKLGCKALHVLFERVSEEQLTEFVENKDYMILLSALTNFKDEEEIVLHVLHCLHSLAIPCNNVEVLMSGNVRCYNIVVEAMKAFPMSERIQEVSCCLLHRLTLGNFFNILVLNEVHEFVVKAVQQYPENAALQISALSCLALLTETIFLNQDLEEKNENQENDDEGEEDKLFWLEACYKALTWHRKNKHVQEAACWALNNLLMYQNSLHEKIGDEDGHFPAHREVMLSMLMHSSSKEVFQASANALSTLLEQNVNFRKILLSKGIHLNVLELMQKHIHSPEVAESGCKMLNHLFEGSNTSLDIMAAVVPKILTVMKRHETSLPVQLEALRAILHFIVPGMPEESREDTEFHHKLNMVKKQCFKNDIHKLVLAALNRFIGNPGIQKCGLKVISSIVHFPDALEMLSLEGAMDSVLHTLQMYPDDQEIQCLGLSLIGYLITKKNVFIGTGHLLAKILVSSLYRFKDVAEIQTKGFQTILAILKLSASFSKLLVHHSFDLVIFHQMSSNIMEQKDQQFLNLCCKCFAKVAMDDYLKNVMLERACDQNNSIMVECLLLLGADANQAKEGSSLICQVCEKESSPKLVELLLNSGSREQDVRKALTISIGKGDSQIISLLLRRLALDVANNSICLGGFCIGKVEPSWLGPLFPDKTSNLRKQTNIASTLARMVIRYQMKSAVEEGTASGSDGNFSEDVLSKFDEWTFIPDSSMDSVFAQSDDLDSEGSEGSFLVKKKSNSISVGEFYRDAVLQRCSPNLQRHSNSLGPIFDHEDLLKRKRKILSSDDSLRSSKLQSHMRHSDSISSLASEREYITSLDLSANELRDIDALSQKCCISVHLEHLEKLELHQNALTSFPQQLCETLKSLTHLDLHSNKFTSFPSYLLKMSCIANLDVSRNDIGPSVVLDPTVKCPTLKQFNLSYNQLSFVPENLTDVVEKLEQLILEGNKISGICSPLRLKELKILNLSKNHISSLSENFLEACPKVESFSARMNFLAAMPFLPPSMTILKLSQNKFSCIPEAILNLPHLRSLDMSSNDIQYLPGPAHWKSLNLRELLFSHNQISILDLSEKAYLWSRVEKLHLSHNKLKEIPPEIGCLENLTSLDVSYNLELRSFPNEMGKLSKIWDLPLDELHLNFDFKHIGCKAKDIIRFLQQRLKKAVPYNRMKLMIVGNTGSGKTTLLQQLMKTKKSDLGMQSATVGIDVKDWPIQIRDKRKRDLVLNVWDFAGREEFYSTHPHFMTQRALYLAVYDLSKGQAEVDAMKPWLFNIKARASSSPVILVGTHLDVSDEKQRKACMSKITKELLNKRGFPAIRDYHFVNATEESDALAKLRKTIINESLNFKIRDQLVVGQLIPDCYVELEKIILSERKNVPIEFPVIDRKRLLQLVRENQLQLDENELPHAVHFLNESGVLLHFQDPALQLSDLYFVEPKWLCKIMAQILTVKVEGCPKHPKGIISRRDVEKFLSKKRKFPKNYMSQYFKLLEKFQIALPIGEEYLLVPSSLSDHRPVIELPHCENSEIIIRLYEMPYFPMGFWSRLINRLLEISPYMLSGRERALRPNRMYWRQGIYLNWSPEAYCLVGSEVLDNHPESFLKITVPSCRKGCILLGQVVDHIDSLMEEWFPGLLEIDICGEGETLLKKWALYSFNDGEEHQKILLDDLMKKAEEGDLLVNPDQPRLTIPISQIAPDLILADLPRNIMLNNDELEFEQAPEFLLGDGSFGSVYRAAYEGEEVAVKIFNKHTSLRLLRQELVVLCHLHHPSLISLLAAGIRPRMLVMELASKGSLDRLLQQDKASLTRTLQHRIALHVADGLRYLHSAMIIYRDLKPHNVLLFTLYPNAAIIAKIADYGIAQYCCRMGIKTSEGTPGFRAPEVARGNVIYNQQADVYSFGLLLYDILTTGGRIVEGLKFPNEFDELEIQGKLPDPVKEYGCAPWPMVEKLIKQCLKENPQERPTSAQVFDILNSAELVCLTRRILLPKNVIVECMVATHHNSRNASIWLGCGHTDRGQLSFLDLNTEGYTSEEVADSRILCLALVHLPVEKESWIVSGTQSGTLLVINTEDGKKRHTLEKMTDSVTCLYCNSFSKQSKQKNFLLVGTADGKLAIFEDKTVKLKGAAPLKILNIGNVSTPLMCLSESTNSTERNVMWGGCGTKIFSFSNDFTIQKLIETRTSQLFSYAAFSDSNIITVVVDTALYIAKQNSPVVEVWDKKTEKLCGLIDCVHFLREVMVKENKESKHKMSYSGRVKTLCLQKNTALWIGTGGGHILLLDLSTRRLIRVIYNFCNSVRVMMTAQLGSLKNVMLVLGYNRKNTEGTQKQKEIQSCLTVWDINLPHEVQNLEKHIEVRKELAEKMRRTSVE
Sequence of Leucine-rich repeat serine/threonine-protein kinase 2 (Homo sapiens), Q5S007 [G2019S] (Q5S007 whole entry G2019S): as the sequence (Q5S007 whole entry) above, with G2019S counted along it
Sequence of RAF proto-oncogene serine/threonine-protein kinase (Homo sapiens) (P04049 whole entry): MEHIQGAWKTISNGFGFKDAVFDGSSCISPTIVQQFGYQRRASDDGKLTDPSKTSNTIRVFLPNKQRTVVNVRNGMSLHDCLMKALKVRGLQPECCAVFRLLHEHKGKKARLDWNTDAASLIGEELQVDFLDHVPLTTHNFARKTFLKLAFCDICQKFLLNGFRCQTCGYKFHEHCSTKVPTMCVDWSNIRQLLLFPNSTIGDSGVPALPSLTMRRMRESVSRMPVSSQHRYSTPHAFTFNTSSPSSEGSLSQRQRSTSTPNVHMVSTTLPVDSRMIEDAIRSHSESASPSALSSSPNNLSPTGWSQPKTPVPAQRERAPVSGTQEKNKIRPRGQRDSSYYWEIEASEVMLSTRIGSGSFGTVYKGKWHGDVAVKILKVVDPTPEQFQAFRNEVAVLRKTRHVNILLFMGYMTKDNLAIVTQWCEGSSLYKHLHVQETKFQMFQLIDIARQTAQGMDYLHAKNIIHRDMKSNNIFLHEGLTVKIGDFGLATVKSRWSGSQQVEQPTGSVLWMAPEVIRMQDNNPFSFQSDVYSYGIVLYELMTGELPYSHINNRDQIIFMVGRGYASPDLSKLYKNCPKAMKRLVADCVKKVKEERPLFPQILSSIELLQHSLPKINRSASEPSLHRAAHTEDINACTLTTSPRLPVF
Sequence of Tyrosine-protein kinase Yes (Homo sapiens) (P07947 2-543 limits assumed): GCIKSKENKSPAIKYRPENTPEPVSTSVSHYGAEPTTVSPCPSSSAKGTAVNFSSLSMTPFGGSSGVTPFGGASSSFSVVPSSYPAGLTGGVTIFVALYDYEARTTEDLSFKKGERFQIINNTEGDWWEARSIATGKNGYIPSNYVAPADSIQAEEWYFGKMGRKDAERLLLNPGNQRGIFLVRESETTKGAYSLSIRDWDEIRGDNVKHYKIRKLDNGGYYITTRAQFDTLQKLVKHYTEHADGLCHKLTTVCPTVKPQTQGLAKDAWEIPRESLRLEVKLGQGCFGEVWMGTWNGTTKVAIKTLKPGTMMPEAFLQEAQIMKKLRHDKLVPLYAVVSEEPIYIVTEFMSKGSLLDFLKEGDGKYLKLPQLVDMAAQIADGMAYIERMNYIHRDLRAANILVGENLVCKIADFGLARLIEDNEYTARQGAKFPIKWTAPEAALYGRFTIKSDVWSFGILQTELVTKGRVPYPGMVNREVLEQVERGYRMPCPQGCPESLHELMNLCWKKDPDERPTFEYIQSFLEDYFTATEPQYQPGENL

`CN1CCC(n2cnc(-c3ccc(F)cc3)c2-c2ccnc(NCCO)n2)CC1`: the inhibition in experiment [1] is 5.81%; in experiment [2], 2.55%; in experiment [3] it was 8.81%; in [4] it was 2.9%; in [5], -0.3%; in [6] it was 5.28%. The inhibition in experiment [7] was 8.68%; in [8], 4.16%; in [9], 8.41%; in experiment [10] it was -1.57%; in experiment [11] it was 1.26%; in experiment [12], -1.44%. The inhibition in [13] turned out to be 1.47%; in experiment [14] it was 3.06%; in experiment [15], 4.49%; in experiment [16] it was 4.69%; in [17], 5.35%.

In the case of `CCOc1ccc2c(-c3ccnc(Nc4cc(OC)cc(C(F)(F)F)c4)n3)cnn2n1`, the inhibition in [1] was found to be 4.4%; in experiment [2], 2.04%; in experiment [3], 6.75%; in experiment [4], 0.43%; in experiment [5], 3.29%; in [6], 0.89%. For the same compound, the inhibition in experiment [7] is 1.03%; in experiment [8], 0.43%; in experiment [9], 1.03%; in experiment [10], -4.87%; in [11], -1.65%; in experiment [12] it was -3.8%. Also, the inhibition in experiment [13] worked out at 0.63%; in experiment [14], 1.55%; in [15] it was 5.25%; in [16] it was 3.62%; in experiment [17], 12.8%.

In the case of `COc1cccc(Nc2nccc(-c3cnn4ncccc34)n2)c1`, the inhibition in [1] is 21.2%; in experiment [2] it was 3.57%; in [3], 20.5%; in experiment [4] it was 2.31%; in experiment [5] it was 11.7%; in experiment [6], 5.24%. Moreover, the inhibition in [7] is 31.6%; in experiment [8] it was 4.52%; in [9], 30.7%; in experiment [10], 2.53%; in experiment [11], -1.47%; in experiment [12] it was 0.48%. Besides, the inhibition came out at 11.1% in experiment [13]; 9.98% in experiment [14]; 21.1% in experiment [15]; 13.3% in experiment [16]; 54.8% in experiment [17].

`Fc1cccc(COc2ccc(Nc3ncncc3C#Cc3ccccc3)cc2Cl)c1`: the inhibition was determined as 9.44% in experiment [1]; 4.11% in [2]; 3.65% in experiment [3]; 2.29% in experiment [4]; 1.11% in experiment [5]; 6.77% in [6]. The inhibition was 4.45% in experiment [7]; 6.66% in experiment [8]; 5.53% in [9]; -0.3% in experiment [10]; 5.17% in experiment [11]; 0.71% in experiment [12]. Besides, the inhibition turned out to be 2.43% in [13]; 3.65% in experiment [14]; 7.01% in experiment [15]; 4.05% in experiment [16]; 6.17% in experiment [17].

With `CN(c1ccc(NC(=O)NCCN2CCOCC2)cc1)c1ccnc(Nc2ccc(CS(C)(=O)=O)cc2)n1`, the inhibition in experiment [1] is 6.95%; in experiment [2], 1.4%; in experiment [3], 8.5%; in experiment [4] it was 0.58%; in experiment [5], 2.72%; in [6] it was 4.55%. For the same compound, the inhibition in experiment [7] was 7.4%; in experiment [8], 3.94%; in experiment [9], 7.38%; in experiment [10] it was 6.1%; in experiment [11] it was 7.58%; in experiment [12] it was -5.94%. Besides, the inhibition came out at 1.07% in experiment [13]; 2.79% in [14]; 9.85% in experiment [15]; 2.66% in [16]; 14.7% in [17].

In the case of `CS(=O)(=O)CCNCc1ccoc1-c1ccc2ncnc(Nc3ccc(OCc4ccccc4)cc3)c2c1`, the inhibition was 3.68% in experiment [1]; 4.12% in [2]; 21.9% in [3]; -0.82% in experiment [4]; 2.26% in [5]; 1.03% in [6]. Also, the inhibition is 1.49% in experiment [7]; 1.75% in [8]; 1.31% in [9]; -1.29% in experiment [10]; -1.65% in experiment [11]; 0.62% in experiment [12]. The inhibition in experiment [13] came out at 1.15%; in experiment [14], 1.37%; in [15] it was 3.82%; in experiment [16], 2.44%; in [17], 2.57%.

Turning to `NS(=O)(=O)c1ccc(N/N=C2\C(=O)Nc3cccc(CCc4ccncc4)c32)cc1`, the inhibition in experiment [1] is 2.17%; in [2], 4.12%; in experiment [3], 11.4%; in [4], -0.82%; in [5] it was 13.7%; in experiment [6], 1.54%. Further, the inhibition in experiment [7] is 1.46%; in experiment [8], 3.22%; in [9] it was 2.2%; in [10], -0.07%; in experiment [11], -2.61%; in experiment [12] it was -0.38%. Also, the inhibition in [13] turned out to be 0.01%; in [14], 6.21%; in [15] it was 9.58%; in experiment [16], 8.14%; in experiment [17], 12.9%.

Turning to `COc1cc2c(cc1Nc1nc(Nc3cccc(F)c3C(N)=O)c3cc[nH]c3n1)N(C(=O)CN1CCN(C(C)C)CC1)CC2`, the inhibition in experiment [1] is 0.01%; in experiment [2], 1.54%; in experiment [3], 1.04%; in experiment [4], 2.59%; in experiment [5], 3.22%; in experiment [6], 2.3%. The inhibition in experiment [7] was 7.9%; in experiment [8], 2.2%; in experiment [9], 4.6%; in [10], 0.97%; in experiment [11], -4.19%; in [12], -0.19%. Further, the inhibition in experiment [13] was -0.43%; in experiment [14], 25.8%; in experiment [15], 76.8%; in experiment [16], 41.5%; in experiment [17], 59.8%.

The record behind these values is ChEMBL document CHEMBL1961873, “Compounds: GSK PKIS; Assays: Nanosyn kinase panel” (2012).
